# Bioassay records from PubChem BioAssay.
# Shown is part of a subset that was picked to be rich in hits.
# miR122 inh – activators of miR-122 sensor in Huh7 cells | 340,000 tested, 0.14% active | Huh7 psiCHECK-miR122 Renilla luciferase sensor, 48 h | activation, % at 12.5 µM;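 active = mean activation of 30% or more, with every replicate also reaching 30%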;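 note: higher luciferase signal means stronger suppression of miR-122 activity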
# Hits are given with their value; 0 = inactive.
SMILES,miR122 inh
COc1ccccc1CNC(=O)C[C@H]1CC[C@H]2[C@@H](COc3ccc(NS(=O)(=O)c4ccc(C)cc4)cc3C(=O)N2C)O1,0
Cc1cc(C(C)(C)C)cc(S(=O)(=O)NCCc2ccncc2)c1C,44.1
O=[N+]([O-])c1ccc(O)c(/C=N/Nc2ccc(Cl)nn2)c1,45.8
C[C@@H]1CN([C@H](C)CO)C(=O)c2cc(-c3cccc(F)c3)cnc2O[C@H]1CN(C)Cc1cncnc1,0
C[C@H](CO)N1C[C@H](C)[C@@H](CN(C)C(=O)Nc2ccccc2)Oc2cc(C#Cc3ccccc3)ccc2S1(=O)=O,0
CCN(C[C@H]1[C@H](c2ccccc2)[C@@H](CO)N1C(=O)C1CC1)C(=O)NC1CCCC1,36
CO[C@@H]1CN(C)C(=O)c2ccc(NC(C)=O)cc2OC[C@@H](C)N(C(=O)c2ccccc2F)C[C@H]1C,35.2
CCCC#Cc1cnc2c(c1)C(=O)N([C@@H](C)CO)C[C@@H](C)[C@@H](CN(C)C(=O)Cc1ccccc1)O2,0
CCC(=O)N(C)C[C@H]1Oc2cc(C#C[C@H](C)O)ccc2S(=O)(=O)N([C@H](C)CO)C[C@H]1C,0
C[C@@H]1CN([C@H](C)CO)C(=O)c2cc(C#CC3(O)CCCC3)cnc2O[C@@H]1CN(C)S(C)(=O)=O,0
CO[C@H]1CN(C)C(=O)c2cc(NC(=O)Nc3ccccc3)ccc2OC[C@H](C)NC[C@H]1C,0
CCCC(=O)Nc1ccc2c(c1)OC[C@@H](C)N(C)C[C@@H](C)[C@@H](OC)CN(C)C2=O,0
CCCC#Cc1cnc2c(c1)C(=O)N([C@H](C)CO)C[C@H](C)[C@H](CN(C)C(=O)c1ccccc1)O2,0
C[C@H](CO)N1C[C@H](C)[C@@H](CN(C)C(=O)c2cccc(F)c2)Oc2ncc(-c3cccc(F)c3)cc2C1=O,0
C[C@H](CO)N1C[C@H](C)[C@@H](CN(C)C(=O)CC2CC2)Oc2cc(C#CCC3CCCC3)ccc2S1(=O)=O,0
Cc1cc(C)c(C)c(S(=O)(=O)NCc2ccncc2)c1C,0
C[C@@H]1CN([C@@H](C)CO)C(=O)c2cc(Br)cnc2O[C@@H]1CN(C)C(=O)c1cccnc1,0
COc1ccc(C(=O)N2C[C@@H]3[C@H](c4ccccc42)[C@H](CO)N3Cc2ccccc2Cl)cc1,0
C[C@@H]1CN([C@H](C)CO)C(=O)c2cc(-c3cccc(F)c3)cnc2O[C@H]1CN(C)C(=O)C1CCOCC1,0
COc1ccccc1-c1cnc2c(c1)C(=O)N([C@H](C)CO)C[C@H](C)[C@H](CN(C)Cc1ccccc1)O2,0
C[C@@H]1CN([C@@H](C)CO)S(=O)(=O)c2ccc(-c3ccc(C(=O)N(C)C)cc3)cc2O[C@@H]1CN(C)C(=O)C1CCOCC1,0
C[C@@H]1CN([C@H](C)CO)C(=O)c2cc(C#C[C@@H](C)O)cnc2O[C@@H]1CN(C)C(=O)CN(C)C,0
FC(F)(F)c1cnc(N2CCCN(C(=S)Nc3ccccc3)CC2)c(Cl)c1,37.1
CCCC(O)C#Cc1cnc2c(c1)C(=O)N([C@H](C)CO)C[C@H](C)[C@H](CN(C)S(=O)(=O)c1ccccc1)O2 (stereo partly drawn),0
COc1cccc(-c2cnc3c(c2)C(=O)N([C@@H](C)CO)C[C@@H](C)[C@@H](CN(C)C(=O)Nc2ccccc2F)O3)c1,0
SMILES,miR122 inh
CC(C)C(=O)NC(c1cccc([N+](=O)[O-])c1)c1ccc2cccnc2c1O (stereo not drawn),41
CC(C)CC#Cc1ccc2c(c1)O[C@H](CN(C)C(=O)C1CCOCC1)[C@@H](C)CN([C@@H](C)CO)S2(=O)=O,0
C[C@@H]1CN([C@@H](C)CO)C(=O)c2cc(-c3ccccc3F)cnc2O[C@@H]1CN(C)C(=O)C1CCCCC1,0
CCCC#Cc1cnc2c(c1)C(=O)N([C@@H](C)CO)C[C@H](C)[C@H](CN(C)Cc1cccnc1)O2,0
Cc1ccccc1-c1ccc2c(c1)O[C@@H](CN(C)C(=O)Nc1ccccc1)[C@@H](C)CN([C@H](C)CO)S2(=O)=O,0
COc1ccc(-c2cnc3c(c2)C(=O)N([C@H](C)CO)C[C@@H](C)[C@@H](CN(C)C(=O)C2CCOCC2)O3)cc1,0
Cc1ccc(S(=O)(=O)NCCC(C)C)cc1[N+](=O)[O-],0
CCC(=O)Nc1cccc(C(=O)/C=C/c2ccccc2)c1,36
COc1cccc(C#Cc2ccc3c(c2)O[C@H](CN(C)C(C)=O)[C@@H](C)CN([C@@H](C)CO)S3(=O)=O)c1,0
C[C@H]1CN([C@@H](C)CO)C(=O)c2cc(C#CC(C)(C)O)cnc2O[C@H]1CN(C)C(=O)C1CC1,0
CCCNC(=O)N(C)C[C@H]1Oc2ncc(C#C[C@H](C)O)cc2C(=O)N([C@@H](C)CO)C[C@@H]1C,0
C[C@H]1CN([C@@H](C)CO)C(=O)c2cc(C#CCc3ccccc3)cnc2O[C@H]1CN(C)C(=O)C1CCCCC1,0
C[C@@H]1CN([C@@H](C)CO)S(=O)(=O)c2ccc(C#CC3CC3)cc2O[C@H]1CN(C)Cc1ccccn1,0
